Laboratory results: PubChem BioAssay (Tox21)
Several values for one entry are separate records, joined by “and”; a condition that tells them apart may be missing. Identical values can stand only once. Records with an inconclusive call do not appear. Some compounds were tested as several samples or in several runs, with calls that do not always agree. Activity calls are given as the source filed them. Unless noted, the call rests on the fitted dose curve; in most records, active means well fitted curve in the direction sought with a large enough effect in the repeat runs; inconclusive means weak or mixed curves; inactive means no such curve, though single readings can be large; an effect the other way counts as inactive or inconclusive.

Columns and labels:
[1] = qHTS assay to identify aromatase inhibitors - cell viability counter screen (AID 743084);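 further: cells stimulated with testosterone during compound exposure; nearly all actives have a fitted effect of over 55% in size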; further: potency means the concentration at half of the fitted maximal effect
[2] = molecular target: Aryl hydrocarbon receptor (Homo sapiens) (UniProt P35869); assay: qHTS assay to identify small molecule that activate the aryl hydrocarbon receptor (AhR) signaling pathway (AID 743085); further: nearly all actives have a fitted effect of over 15% in size; further: potency means the concentration at half of the fitted maximal effect;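 on activation: HG2L7.5c1 human HepG2 liver cells with stably integrated DRE-driven firefly reporter; series mostly up to about 70 µM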
Summary of the method: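 AhR agonist activity is inferred from enhanced light output of a DRE-controlled firefly luciferase reporter in HepG2 cells, measured with ONE-Glo following 24 h treatment at 37C.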

[3] = qHTS assay to identify small molecule that activate the aryl hydrocarbon receptor (AhR) signaling pathway - cell viability counter screen (AID 743086); further: nearly all actives have a fitted effect of over 45% in size; further: potency means the concentration at half of the fitted maximal effect
Summary of the method: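 Cytotoxicity counter screen: CellTiter-Fluor signal (30 min, 37 C) in 4000 HepG2 cells/well carrying the DRE-luciferase reporter, following 24 h compound exposure at 37 C.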

[4] = qHTS assay to identify small molecule antagonists of the peroxisome proliferator-activated receptor gamma (PPARg) signaling pathway - cell viability counter screen (AID 743194); further: nearly all actives have a fitted effect of over 55% in size
Summary of the method: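 Viability was measured as CellTiter-Glo luminescence in GeneBLAzer PPARg UAS-bla HEK293H cells. These cells had been exposed 17 h at 37 C to compounds together with rosiglitazone at 50 nM final, with the beta-lactamase readout taken in the same wells.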

[5] = qHTS assay for small molecule agonists of the antioxidant response element (ARE) signaling pathway (AID 743202; active means well fitted activation curve with a large enough effect in the signal ratio in the repeat runs, not every such curve was filed as active; the % refers to the signal ratio; further: potency means the concentration at half of the fitted maximal effect)
Summary of the method: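 Beta-lactamase reporter activity, read as fluorescence intensity, reflects ARE/Nrf2 pathway induction in HepG2 cells after 16 h compound exposure at 37 C; substrate loading was 2 h at room temperature.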

[6] = qHTS assay for small molecule agonists of the antioxidant response element (ARE) signaling pathway - cell viability counter screen (AID 743203; calls by dose curve; further: nearly all actives have a fitted effect of over 55% in size)
Summary of the method: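 Parallel cytotoxicity read-out for the ARE-bla screen: HepG2 reporter cells, 16 hrs with compounds, then CellTiter-Glo luminescence.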

[7] = qHTS assay for small molecule activators of the heat shock response signaling pathway - cell viability counter screen (AID 743209); further: nearly all actives have a fitted effect of over 50% in size
Summary of the method: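 To flag cytotoxic compounds, HSE-bla HeLa cells plated at 1500 cells/well were dosed for 5 h at 37 C, followed by the reporter FRET read and then CellTiter-Glo, with luminescence recorded 30 min after reagent addition.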

[8] = qHTS assay for small molecule activators of the heat shock response signaling pathway (AID 743210; active means well fitted activation curve with a large enough effect in the signal ratio in the repeat runs, with a control signal flat, not every such curve was filed as active; the % refers to the signal ratio;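 further: HeLa cells with beta-lactamase reporter driven by heat shock elements; series mostly up to about 63 µM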)
Summary of the method: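 Fluorescence from a cleaved B/G FRET substrate (2.5 h, room temp) reports HSE-driven beta-lactamase in HeLa cells treated 5 h at 37 C with DMSO-dissolved compounds.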

[9] = molecular target: Peroxisome proliferator-activated receptor gamma (Homo sapiens) (UniProt P37231); assay: qHTS assay to identify small molecule agonists of the peroxisome proliferator-activated receptor gamma (PPARg) signaling pathway (AID 743094; active means well fitted activation curve with a large enough effect in the signal ratio in the repeat runs, not every such curve was filed as active; the % refers to the signal ratio)
Summary of the method: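 Fluorescence-based beta-lactamase readout in HEK293H PPARg UAS-bla cells after 17 h compound exposure (37C) and 1 h B/G FRET substrate incubation at room temperature.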

[10] = molecular target: Peroxisome proliferator-activated receptor gamma (Homo sapiens) (UniProt P37231); assay: qHTS assay to identify small molecule antagonists of the peroxisome proliferator-activated receptor gamma (PPARg) signaling pathway (AID 743191; calls by dose curve; further: series mostly up to about 63 µM; nearly all actives have a fitted effect of over 30% in size)
Summary of the method: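 Beta-lactamase reporter under UAS control in HEK293H PPARg-bla cells; compound treatment 17 h at 37C. Read-out: fluorescence intensity after 1 h room-temperature incubation with LiveBLAzer B/G FRET substrate.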

Measured: Potency

Sequence of Aryl hydrocarbon receptor (Homo sapiens) (P35869 whole entry, looked up): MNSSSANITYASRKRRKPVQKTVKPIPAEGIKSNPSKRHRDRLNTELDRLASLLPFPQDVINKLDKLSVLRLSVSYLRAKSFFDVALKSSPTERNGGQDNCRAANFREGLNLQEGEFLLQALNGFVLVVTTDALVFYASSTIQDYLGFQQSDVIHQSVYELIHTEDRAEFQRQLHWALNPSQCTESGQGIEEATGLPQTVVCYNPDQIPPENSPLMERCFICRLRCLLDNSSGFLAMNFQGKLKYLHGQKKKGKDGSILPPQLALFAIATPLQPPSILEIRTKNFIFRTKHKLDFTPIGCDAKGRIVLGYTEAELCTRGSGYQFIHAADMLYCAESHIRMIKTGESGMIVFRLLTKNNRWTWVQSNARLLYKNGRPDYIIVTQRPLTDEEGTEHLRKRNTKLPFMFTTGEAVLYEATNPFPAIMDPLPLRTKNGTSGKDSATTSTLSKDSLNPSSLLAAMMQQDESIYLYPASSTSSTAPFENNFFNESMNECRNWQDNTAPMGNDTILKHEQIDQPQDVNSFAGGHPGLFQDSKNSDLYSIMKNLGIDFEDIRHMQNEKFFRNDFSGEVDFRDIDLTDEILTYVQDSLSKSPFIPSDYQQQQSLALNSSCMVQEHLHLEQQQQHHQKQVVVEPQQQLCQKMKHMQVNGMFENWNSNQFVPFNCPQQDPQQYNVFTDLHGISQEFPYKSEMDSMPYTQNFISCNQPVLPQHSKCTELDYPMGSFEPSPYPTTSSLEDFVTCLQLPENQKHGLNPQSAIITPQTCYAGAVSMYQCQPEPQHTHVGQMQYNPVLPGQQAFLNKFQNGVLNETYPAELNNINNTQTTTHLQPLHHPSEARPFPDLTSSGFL
Sequence of Peroxisome proliferator-activated receptor gamma (Homo sapiens) (P37231 whole entry, looked up): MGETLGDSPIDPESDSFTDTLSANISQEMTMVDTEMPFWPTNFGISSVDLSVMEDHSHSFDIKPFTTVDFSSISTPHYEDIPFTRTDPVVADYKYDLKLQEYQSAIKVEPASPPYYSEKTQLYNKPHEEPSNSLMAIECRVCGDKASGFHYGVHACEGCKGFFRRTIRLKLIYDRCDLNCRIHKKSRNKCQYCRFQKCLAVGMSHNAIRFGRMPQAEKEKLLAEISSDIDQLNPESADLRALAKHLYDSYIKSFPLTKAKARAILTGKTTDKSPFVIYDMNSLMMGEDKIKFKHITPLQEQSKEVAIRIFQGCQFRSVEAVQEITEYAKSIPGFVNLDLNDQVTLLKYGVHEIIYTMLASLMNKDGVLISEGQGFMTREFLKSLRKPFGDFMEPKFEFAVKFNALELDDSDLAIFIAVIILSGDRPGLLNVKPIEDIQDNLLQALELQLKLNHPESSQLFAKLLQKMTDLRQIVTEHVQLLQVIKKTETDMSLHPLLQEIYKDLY

Oc1ccc2ccccc2c1
active: [2] 49.7 µM and 27.3 µM | [5] 35.2 µM and 21.7 µM
not listed: [9] | [10]
inactive: all other assays above

COC(=O)c1ccccc1O
not listed: [8] | [9] | [10]
inactive: all other assays above

Cc1cc(O)cc(C)c1Cl
not listed: [2]
inactive: all other assays above

C[C@@H]1O[C@@H](OC[C@H]2O[C@@H](Oc3c(-c4ccc(O)c(O)c4)oc4cc(O)cc(O)c4c3=O)[C@H](O)[C@@H](O)[C@@H]2O)[C@H](O)[C@H](O)[C@H]1O
not listed: [5] | [9] | [10]
inactive: all other assays above

Oc1ccc(OCc2ccccc2)cc1
21.2 µM (active) and inactive: [5]
not listed: [9] | [10]
inactive: all other assays above

CC1=CC[C@H]2C[C@@H]1C2(C)C
not listed: [2] | [10]
inactive: all other assays above

C=C1CC[C@H](O)CC1=C/C=C1\CCC[C@]2(C)[C@@H]([C@H](C)/C=C/[C@H](C)C(C)C)CC[C@@H]12
active: [5] 13.6 µM and 24.3 µM
inactive: [1] | [2] | [3] | [6] | [7]

O=S(=O)(O)c1cc(S(=O)(=O)O)c2c(N=Nc3ccccc3)c(O)ccc2c1
active: [1] 24.4 µM and 27.3 µM | [3] 21.8 µM and 21.7 µM
not listed: [9] | [10]
inactive: all other assays above

CC(C)n1c(/C=C/[C@@H](O)C[C@@H](O)CC(=O)O)c(-c2ccc(F)cc2)c2ccccc21
active: [2] 15 µM
not listed: [9] | [10]
inactive: all other assays above

CC(C)NCC(O)COc1cccc2ccccc12 (centres undefined)
not listed: [5] | [9] | [10]
inactive: all other assays above

O=[N+]([O-])c1cc(N(CCO)CCO)ccc1NCCO
active: [1] 48.5 µM and 61.1 µM
not listed: [3] | [9] | [10]
inactive: all other assays above

O=C(O)c1ccc([N+](=O)[O-])cc1
not listed: [9] | [10]
inactive: all other assays above

CCCCNC(N)=O
not listed: [2]
inactive: all other assays above

CC(=O)CCc1ccccc1
not listed: [2]
inactive: all other assays above
